Screens (PubChem BioAssay)
MCL1-BIM inh: disrupts human MCL1 binding to BIM-BH3 peptide | 320,000 tested, 0.68% active | inhibition, % at 10.9 µM | AID 2057 | GST-MCL1 / FITC-Bim-BH3 fluorescence polarization;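 active means inhibition above the mean inhibition of all tested compounds plus 3 SD, set per campaign, cut at about 40% in these data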;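 further: 0% = DMSO wells and 100% = unlabeled Bim-BH3 peptide control; higher means more loss of mP so more displacement of Bim peptide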
MEX-5 binding: C. elegans MEX-5 TCR-2 RNA binding activity. Q9XUB2. MEX-5/FITC-TCR2 RNA binding, fluorescence polarization; active compounds read low. activity score (negative = inhibition of binding), % at 10 µM. 300,000 tested, 0.38% active. AID 1832;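 active means inhibition past about -25% in most replicates, and total fluorescence under double the plate's negative control median, limit read from the data; inconclusive means replicates evenly split on the limit, or fluorescence at least double controls; inactive means too little inhibition in most replicates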;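 further: 0% = DMSO and -100% = 5 µM competing unlabeled TCR2 RNA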
eLon inh: inhibitors of E. coli Lon protease | purified E. coli Lon protease, fluorescence polarization | P0A9M0 | inhibition, % at 7.94 µM | AID 602123 | 360,000 tested, 0.42% active; in the data active means inhibition above about 13%, passing the limit was not always enough;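 further: 0% = enzyme with probe and DMSO and 100% = no enzyme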
BCLXL inh: inhibitors of human Bcl-xL | Q07817 | GST-Bcl-xL / FITC-Bim BH3 peptide fluorescence polarization | inhibition, % at 10.9 µM | 320,000 tested, 0.7% active;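 active means inhibition above the mean of all tested compounds plus 3 SD, cutoff set per campaign, cut at about 30% in these data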;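 further: 0% = DMSO wells and 100% = unlabeled Bim-BH3 peptide competitor; inhibitors lower millipolarization by displacing the labeled peptide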
Target sequence (Q07817 whole entry, looked up): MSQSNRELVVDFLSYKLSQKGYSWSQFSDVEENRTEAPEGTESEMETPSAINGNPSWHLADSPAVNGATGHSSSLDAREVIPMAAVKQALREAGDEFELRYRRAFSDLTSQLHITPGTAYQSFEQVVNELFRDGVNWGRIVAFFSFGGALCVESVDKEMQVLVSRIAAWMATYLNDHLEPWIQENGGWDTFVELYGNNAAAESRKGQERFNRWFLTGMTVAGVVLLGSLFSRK
EBV gp42 block: inhibitors of Epstein-Barr virus glycoprotein 42. Q1HVG2. Fluorescence polarization binding assay, mP read-out. inhibition, % (tested at 21.74 µM). 220,000 tested, 0.42% active. AID 1085; in the data active means inhibition above about 50%
Target sequence (Q1HVG2 whole entry, looked up): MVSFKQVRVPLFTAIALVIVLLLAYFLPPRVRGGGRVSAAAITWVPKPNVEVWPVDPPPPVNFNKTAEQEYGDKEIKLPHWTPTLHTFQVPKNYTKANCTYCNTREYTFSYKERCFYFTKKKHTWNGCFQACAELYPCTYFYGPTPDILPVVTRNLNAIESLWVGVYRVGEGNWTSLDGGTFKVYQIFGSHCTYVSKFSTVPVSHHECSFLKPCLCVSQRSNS
GLD-1 TGE inh: GLD-1-TGE RNA interaction inhibition (C. elegans); purified GLD-1 + fluorescein TGE RNA, fluorescence polarization; inhibition, % at 5.96 µM; 320,000 tested, 0.44% active; AID 2280;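 active means percent inhibition above a per-plate cutoff, the plate mean of test compounds plus 3 SD, cut at about 30% in these data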;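 further: 0% = DMSO wells with GLD-1 and probe and 100% = wells lacking GLD-1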
BCLXL inh confirm: counter-screen for MCL1 inhibitors: confirmation of human Bcl-xL inhibitors. shares compounds with MCL1-BIM inh. GST-Bcl-xL / FITC-Bim BH3 peptide FP binding. inhibition, % at 10.9 µM. 1,700 tested, 54% active;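 active means inhibition above a cutoff equal to the mean inhibition of all tested compounds plus 3 SD, cut at about 30% in these data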;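 further: 0% = DMSO wells and 100% = unlabeled Bim BH3 control peptide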
MCL1 BIM confirm: confirmation of human MCL1 and BIM-BH3 interaction inhibitors. GST-MCL1 / FITC-Bim-BH3 fluorescence polarization. inhibition, % at 10.9 µM. AID 2168. 1,700 tested, 61% active. shares compounds with MCL1-BIM inh;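 active means inhibition above the average of all tested compounds plus 3 SD, cut at about 40% in these data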;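 further: 0% = DMSO wells and 100% = unlabeled Bim-BH3 control peptide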
GLD1 RNA confirm: GLD-1 TGE RNA interaction inhibition, confirmation; shares compounds with GLD-1 TGE inh; GLD-1/FL-TGE RNA fluorescence polarization, biochemical; inhibition, % at 5.96 µM; 550 tested, 10% active;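 active means average inhibition across triplicates above the hit cutoff set in the primary screen, cut at about 32% in these data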;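 further: 0% = GLD-1 with RNA probe and DMSO and 100% = wells lacking GLD-1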
E coli Lon conf: confirmation of E. coli Lon protease inhibitors; shares compounds with eLon inh; purified E. coli Lon, fluorescence polarization; inhibition, % at 7.94 µM; 1,400 tested, 31% active; AID 602230; in the data active means inhibition above about 16%;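 further: 0% = enzyme with probe and DMSO and 100% = no enzyme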
An asterisk follows results filed as active; ? = inconclusive; nt = no result shown; + = active, no number. Only some compounds are listed: those with a hit (about 1.5% of all), similar ones and a draw of the others.

SMILES	MCL1-BIM inh	MEX-5 binding	eLon inh	BCLXL inh	EBV gp42 block	GLD-1 TGE inh	BCLXL inh confirm	MCL1 BIM confirm	E coli Lon conf	others
Nc1c(C(=O)NC2CC2)c2nc3ccccc3nc2n1-c1ccc2c(c1)OCO2	61*	-7	19*	42*	29	27	35*	42*	31*
CN(C)CCN(C)Cc1c2ccccc2c(CN(C)CCN(C)C)c2ccccc12	189*	-64*	125*	172*	nt	123*	77*	102*	47*
Cc1ccccc1CS(=O)(=O)CCC(=O)NCCN1CCN(c2cccc(Cl)c2)CC1	59*	0	-7	62*	-29	62*	10	24	nt	GLD1 RNA confirm=-2
O=C(COC(=O)c1cc(-c2cccc3ccccc23)nc2ccccc12)NC1CCS(=O)(=O)C1 (stereo unspecified)	185*	-16	178*	152*	45	97*	63*	80*	15
Clc1ccc(/C=N/Nc2ncnc3nc[nH]c23)cc1	4	-5	-5	4	4	9	nt	nt	nt
Cc1ccc2c(c1)N(CC(=O)N1CCCC1)C(=O)c1cccnc1O2	6	0	-14	2	nt	3	nt	nt	nt
C=CCNc1ncnc2c1ncn2[C@H]1CN(C2CCCC2)C[C@@H](CO)O1	nt	nt	-6	nt	nt	nt	nt	nt	nt
O=S(=O)([N-]c1nc2ccccc2nc1-[n+]1ccc(-c2ccncc2)cc1)c1ccccc1	+	-5	47*	188*	56*	153*	150*	183*	131*
ClN=C1C=CC=CC1=NCl	nt	nt	-1	nt	nt	nt	nt	nt	nt
O=C1C(Cl)=C(N2CCN(Cc3ccccc3)CC2)C(=O)N1Cc1ccccc1	56*	-4	36*	57*	-3	34*	7	4	0	GLD1 RNA confirm=7
COc1ccc(CCN2C(=O)COc3ccccc3C2C(=O)NCc2ccccc2)cc1OC (stereo unspecified)	nt	nt	-4	nt	nt	nt	nt	nt	nt
Cc1cc(C)n2c(NC3CCCCC3)c(CC(C)C)nc2n1	nt	nt	-10	nt	nt	nt	nt	nt	nt
CC1CCC(NC(=O)COC(=O)c2cccnc2Cl)CC1 (stereo unspecified)	1	nt	0	2	nt	4	nt	nt	nt
Cc1cc2cc(CNC(=O)c3ccc(Br)o3)ccc2[nH]1	69*	-2	9	55*	-6	41*	57*	75*	nt	GLD1 RNA confirm=5
N#CC1=C(N)C(C#N)(C#N)[C@H](c2ccncc2)[C@H]2CN(C(=O)OCc3ccccc3)CC=C12	8	-3	-6	16	-23	9	nt	nt	nt
CN(CC(O)COc1c(F)cc(Br)cc1F)C1CCCCC1 (stereo unspecified)	10	0	-1	3	-8	2	nt	nt	nt
CC(C)C[C@H]1C(=O)N2CCC[C@H]2[C@]2(O)O[C@](NC(=O)C3C=C4c5cccc6[nH]c(Br)c(c56)C[C@H]4N(C)C3)(C(C)C)C(=O)N12 (stereo partly specified)	115*	2	56	100*	nt	92*	16	19	nt
Cc1noc(/C=C/N(C)C)c1S(=O)(=O)N1CCCC(C(=O)NC2CCCCC2)C1 (stereo unspecified)	-15	4	-30	-13	-13	-13	nt	nt	nt
Cc1ccc(NC(=O)CS(=O)CC(=O)Nc2ccccc2-c2ccc(C)o2)cc1 (stereo unspecified)	88*	1	114*	72*	nt	66*	10	9	0	GLD1 RNA confirm=6
COc1ccc2noc3c2c1C(=O)c1ccccc1-3	117*	?	+	116*	nt	91*	110*	121*	116*
CCCCN(c1ccccc1)S(=O)(=O)c1cccc2cccnc12	-2	0	5	0	-20	-6	nt	nt	nt
Nc1c2ccccc2nc2ccccc12	-2	1	-1	3	-11	5	nt	nt	nt
COc1ccc(OC)c(-c2csc(N(CC3CCCO3)C(=O)C3CCCCC3)n2)c1 (stereo unspecified)	-2	-1	-5	11	8	4	nt	nt	nt
CCOC(=O)C1=C(CSc2nc(CC)c(C)cc2C#N)OC(N)=C(C#N)C1c1ccc(OC)cc1 (stereo unspecified)	-36	11	-28	-2	-56	-40	nt	nt	nt
COc1ccc(NC(=O)Nc2ccc([N+](=O)[O-])cc2)cn1	71*	-8	20*	68*	nt	46*	38*	53*	1
SMILES	MCL1-BIM inh	MEX-5 binding	eLon inh	BCLXL inh	EBV gp42 block	GLD-1 TGE inh	BCLXL inh confirm	MCL1 BIM confirm	E coli Lon conf	others
CCCCN(C(=O)C1=COCCO1)c1c(N)n(Cc2ccccc2)c(=O)[nH]c1=O	-1	-21	-1	0	nt	2	nt	nt	nt
Cc1ccc(-c2nn3c(-c4ccccc4)nnc3o2)cc1	nt	nt	-14	nt	nt	nt	nt	nt	nt
CN1CCc2cc3c(c4c2[C@H]1[C@H](O)c1ccccc1-4)OCO3	124*	-84*	59*	111*	59*	48*	61*	80*	27*
COc1ccc2ccccc2c1-c1csc(N)n1	8	2	-4	6	nt	1	nt	nt	nt
CCN(C(=O)COC(=O)c1cc(-c2cccc3ccccc23)nc2ccccc12)C1CCS(=O)(=O)C1 (stereo unspecified)	98*	nt	40*	91*	-7	39*	50*	73*	18*	GLD1 RNA confirm=12
Cc1cccn2c(=O)c(C=O)c(N3CCN(C)CC3)nc12	20	0	1	21	nt	15	nt	nt	nt
CCC/C(C#Cc1cc(OC)cc(OC)c1)=C1/c2ccccc2C(=O)N1c1ccccc1	nt	nt	7	nt	nt	2	nt	nt	nt
COc1ccc(N/C(=C(/C(Cl)=C(Cl)Cl)[N+](=O)[O-])n2nnc3ccccc32)cc1OC	104*	-7	nt	97*	12	37*	30	21	nt
O=C1c2cccc3c(O)ccc(c23)C(=O)N1c1ccc(Cl)cc1	+	-41*	+	+	nt	+	+	+	+
CCOc1cc(C(c2c(O)nc(SC)[nH]c2=O)c2c(O)nc(SC)[nH]c2=O)ccc1O	97*	-21	49*	84*	nt	68*	65*	76*	41*
CC(C)CN(C(=O)CSc1nc2ccccc2c(=O)n1C)C1CCS(=O)(=O)C1 (stereo unspecified)	0	nt	-9	-5	nt	-2	nt	nt	nt
O=C(O)c1ccccc1C1=Nc2ccc(O)cc2Oc2cc(O)ccc21	196*	?	78*	167*	84*	135*	142*	178*	97*
Cc1onc(-c2ccccc2Cl)c1C(=O)NCc1ccc2c(c1)cc(C)n2C	77*	0	36*	66*	-1	68*	34*	47*	15	GLD1 RNA confirm=16
